# Results taken from PubChem BioAssay (Tox21).
# Values joined by “and” are separate entries in the source; they are usually repeats but may differ in a detail not shown here. Identical values can stand only once. Records with an inconclusive call do not appear. Where a call stands in place of a potency, no number is given. Unmarked numbers belong to inactive results. Active and inactive are the calls of the source. Calls come from the whole dose curve; as a rule, active = well fitted curve in the direction sought with a large enough effect in the repeat runs; inconclusive = weak or mixed curves; inactive = no such curve, though single readings can be large; an effect the other way counts as inactive or inconclusive.
# Assay: qHTS RealTime-Glo MT Cell Viability Assay in HepG2 cells - 16 hour (AID 1224885)
# Settings: RealTime-Glo luminescence; series mostly up to 76.8 µM; activity change, negative = cytotoxic: at the top concentration
# Method in brief: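 Viability was tracked continuously by NanoLuc luminescence from prosubstrate reduced by living HepG2 cells, at successive time points over 40 h of compound exposure. Cells with reagent were preincubated 5 h at 37 °C before compound addition.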
# Note: nearly all actives have a fitted effect of over 50% in size.
# Potency is the fitted concentration of half-maximal effect.
SMILES,Potency,"activity change, negative = cytotoxic [%]"
Nn1cnnc1,inactive,–
CCCCC(CC)COC(=O)Cl (stereo unspecified),inactive,–
CCCCCCCCOC(=O)c1ccccc1C(=O)OCCCCCCCC,inactive,–
COC(=O)c1sccc1S(=O)(=O)NC(=O)Nc1nc(C)nc(OC)n1,inactive,–
COP(=S)(OC)Oc1cc(Cl)c(Cl)cc1Cl,inactive,–
O=c1oc2ccccc2c(O)c1C(CC(O)c1ccc(-c2ccc(Br)cc2)cc1)c1ccccc1 (stereo unspecified),inactive,–
CCC(C)c1cc([N+](=O)[O-])cc([N+](=O)[O-])c1O (stereo unspecified),inactive,–
CC(C)=CC1C(C(=O)OCc2coc(Cc3ccccc3)c2)C1(C)C (stereo unspecified),inactive,–
N#CC(Br)Br,inactive,–
CCN(CC)C(=O)/C(Cl)=C(\C)OP(=O)(OC)OC,inactive,–
CC(C)(c1cc(Cl)c(O)c(Cl)c1)c1cc(Cl)c(O)c(Cl)c1,inactive,–
CCCCCCOC(=O)c1ccccc1C(=O)OCCCCCC,inactive,–
Oc1cc(Cl)ccc1Oc1ccc(Cl)cc1Cl,22.4 µM (active) and 23.9 µM (active),–
O=P(Oc1ccccc1)(Oc1ccccc1)Oc1ccccc1,inactive,–
Oc1ccc(-c2ccccc2)cc1,inactive,–
CC(C)(C)c1ccccc1O,inactive,–
CCCCCCCCCCCOC(=O)c1ccccc1C(=O)OCCCCCCCCCCC,inactive,–
C[C@]12CCC(=O)C(O)=C1CC[C@@H]1[C@@H]2CC[C@]2(C)C(=O)CC[C@@H]12,inactive,–
CCCCN(CC)c1c([N+](=O)[O-])cc(C(F)(F)F)cc1[N+](=O)[O-],inactive,–

SMILES,Potency,"activity change, negative = cytotoxic [%]"
Cc1ccc(OP(=O)(Oc2ccc(C)cc2)Oc2ccc(C)cc2)cc1,inactive,–
CC(C)Oc1cc(-n2nc(C(C)(C)C)oc2=O)c(Cl)cc1Cl,inactive,–
CC(C)NC(C)C,inactive,–
CCOP(=S)(OCC)O/N=C(\C#N)c1ccccc1,inactive,–
Cc1ccc2c(c1N)C(=O)c1ccccc1C2=O,–,-24.8
O=S(=O)(Oc1ccc(Cl)cc1)c1ccc(Cl)cc1,inactive,–
COP(=S)(OC)Oc1ccc([N+](=O)[O-])cc1,inactive,–
OCC(O)CO,inactive,–
CCOCN(C(=O)CCl)c1c(C)cccc1CC,inactive,–
C=CC(=O)OCCO,inactive,–
Nc1ccc(-c2ccc(N)c(N)c2)cc1N,inactive,–
c1ccc(-c2cccc(-c3ccccc3)c2)cc1,inactive,–
Brc1ccc(Oc2cc(Br)c(Br)cc2Br)c(Br)c1,inactive,–
O=Cc1ccco1,inactive,–
NNC(=S)NN,inactive,–
CCCCCCCCC(=O)NCc1ccc(O)c(OC)c1,inactive,–
CCOc1cc(C=O)ccc1O,inactive,–
CCCCNC(=O)n1c(NC(=O)OC)nc2ccccc21,inactive,–
Cc1cc(C)cc(C)c1,inactive,–

# Assay: qHTS RealTime-Glo MT Cell Viability Assay in HEK293 cells - 24 hour (AID 1224886); for activity change, negative = cytotoxicity: top concentration of the series differs between compounds
# Settings: RealTime-Glo luminescence; series mostly up to 76.8 µM; activity change, negative = cytotoxicity: at the top concentration
# Method in brief: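 Viability tracked continuously by luminescence as live cells reduce a prosubstrate for NanoLuc; HEK293 cells preincubated 5 h, compound-treated at 37 C, and read at 0, 8, 16, 24, 32 and 40 h.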
SMILES,Potency,"activity change, negative = cytotoxicity [%]"
CCCCCCCCOC(=O)c1ccccc1C(=O)OCCCCCCCC,inactive,–
COP(=S)(OC)Oc1cc(Cl)c(Cl)cc1Cl,inactive,–
O=c1oc2ccccc2c(O)c1C(CC(O)c1ccc(-c2ccc(Br)cc2)cc1)c1ccccc1 (stereo unspecified),inactive,–
CC(C)=CC1C(C(=O)OCc2coc(Cc3ccccc3)c2)C1(C)C (stereo unspecified),–,-17.6
CCN(CC)C(=O)/C(Cl)=C(\C)OP(=O)(OC)OC,inactive,–
CC(C)(c1cc(Cl)c(O)c(Cl)c1)c1cc(Cl)c(O)c(Cl)c1,inactive,–
CCCCCCOC(=O)c1ccccc1C(=O)OCCCCCC,inactive,–
Oc1cc(Cl)ccc1Oc1ccc(Cl)cc1Cl,22.4 µM (active) and 23.9 µM (active),–
O=P(Oc1ccccc1)(Oc1ccccc1)Oc1ccccc1,inactive,–
Oc1ccc(-c2ccccc2)cc1,21.9 µM (active),–
CC(C)(C)c1ccccc1O,–,-2.66
CCCCCCCCCCCOC(=O)c1ccccc1C(=O)OCCCCCCCCCCC,inactive,–
Cc1ccc(OP(=O)(Oc2ccc(C)cc2)Oc2ccc(C)cc2)cc1,–,-21.1
CC(C)Oc1cc(-n2nc(C(C)(C)C)oc2=O)c(Cl)cc1Cl,30.9 µM (active),–
CC(C)NC(C)C,inactive,–
O=S(=O)(Oc1ccc(Cl)cc1)c1ccc(Cl)cc1,inactive,–
COP(=S)(OC)Oc1ccc([N+](=O)[O-])cc1,inactive,–
Nc1ccc(-c2ccc(N)c(N)c2)cc1N,–,15.4
c1ccc(-c2cccc(-c3ccccc3)c2)cc1,–,-27.9
Brc1ccc(Oc2cc(Br)c(Br)cc2Br)c(Br)c1,38.9 µM (active),–
O=Cc1ccco1,–,1.37
NNC(=S)NN,inactive,–
CCCCCCCCC(=O)NCc1ccc(O)c(OC)c1,inactive,–
CCCCNC(=O)n1c(NC(=O)OC)nc2ccccc21,–,-29.9

# Assay: qHTS RealTime-Glo MT Cell Viability Assay in HEK293 cells - 8 hour (AID 1224887); for activity change, negative = cytotoxicity: top concentration of the series differs between compounds
# Settings: RealTime-Glo luminescence; series mostly up to 76.8 µM; activity change, negative = cytotoxicity: at the top concentration
# Method in brief: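 Tox21 screen in HEK293 using RealTime-Glo MT chemistry, with cells and reagent co-dispensed. Luminescence proportional to viable cell number was captured at intervals during 40 h compound exposure at 37 C.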
row,SMILES,Potency
1,Nn1cnnc1,inactive
2,CCCCC(CC)COC(=O)Cl (stereo unspecified),inactive
3,COC(=O)c1sccc1S(=O)(=O)NC(=O)Nc1nc(C)nc(OC)n1,inactive
4,CCC(C)c1cc([N+](=O)[O-])cc([N+](=O)[O-])c1O (stereo unspecified),inactive
5,N#CC(Br)Br,inactive
6,C[C@]12CCC(=O)C(O)=C1CC[C@@H]1[C@@H]2CC[C@]2(C)C(=O)CC[C@@H]12,inactive
7,CCCCN(CC)c1c([N+](=O)[O-])cc(C(F)(F)F)cc1[N+](=O)[O-],17.7 µM (active)
8,CCOP(=S)(OCC)O/N=C(\C#N)c1ccccc1,inactive
9,Cc1ccc2c(c1N)C(=O)c1ccccc1C2=O,7.68 µM (active) and 6.92 µM (active)
10,OCC(O)CO,inactive
11,CCOCN(C(=O)CCl)c1c(C)cccc1CC,inactive
12,C=CC(=O)OCCO,inactive
13,CCOc1cc(C=O)ccc1O,inactive
14,Cc1cc(C)cc(C)c1,inactive
